This is an account of results in PubChem BioAssay (NCI).

Molecules are shown by their SMILES. This is part of a sample that, as a whole, favours compounds with a hit. Of some 83,000 tested, about 20% had one in any assay.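 Method: cells in 96-well plates; compound added at one concentration; 48 h incubation; percent growth measured; values under 10 scored active.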 A number with no mark means an inactive call. Activity calls are given as the source filed them.

For this experiment, the system named is HL-60(TB) leukemia. In words: NCI-60 one-dose screen, 48 h (100 = growth as untreated, 0 = no growth, -100 = all killed). The following applies: 10 µM unless noted.
With `COc1ccc2c(c1OC)OCC(CN(C)C)C2=O` (stereo not given), the growth is 40.1%.

On to `COc1ccc2c(c1)C=C1CSCC3=Cc4cc(OC)ccc4OC13O2`, for which the growth is -5.12% (active).

Turning to `Cc1nc2ccccc2c(/C=C/c2ccc(C(F)(F)F)cc2)c1C(=O)/C=C/c1ccccc1`, the growth is -19% (active).

As for `COc1cc2cc(Oc3ccc(NC(=O)Nc4ccc(Cl)c(Cl)c4)cc3)c(C)nc2cc1OCCN1CCCCC1`, the growth is 44.1%. In the case of `O=C1NC(=O)c2cc([N+](=O)[O-])cc3cccc1c23` it was 135%; in that of `COc1cc(OC)c2sc(-c3ccc(-n4cncc4-c4ccc(OC)c(N)c4)cc3)nc2c1`, 58.4%; in that of `Nc1ccc(Cl)c([N+](=O)[O-])c1`, 118%. Turning to `COC(=O)C1(C)CCC[C@]2(C)[C@H]3C[C@H]4C(C(C)C)=C[C@]3(CC[C@@H]12)[C@H]1[C@@H]4[C@@H](OCC#CCN2CCOCC2)CC[C@@H]1OCC#CCN1CCOCC1` (stereo not given in full), the growth was 88.7%. In the case of `O=C(Nc1ccccc1)NS(=O)(=O)c1c[nH]c(=S)[nH]c1=O` it was 77.8%; in that of `O=c1ccn2c(n1)OC1CC2OC1COC(c1ccccc1)(c1ccccc1)c1ccccc1` (stereo not given), 89.2% [100 µM]; in that of `C=C(C)[C@@H]1CC[C@]2(C(=O)NCCNCCNCCN)CC[C@]3(C)[C@H](CC[C@@H]4[C@@]5(C)CCC(=O)C(C)(C)[C@@H]5CC[C@]43C)[C@@H]12`, -35.6% [100 µM] (active).

On to `CN(C)CCCOc1ccc(NC2=C(Cl)C(=O)C(Nc3ccc(OCCCN(C)C)cc3)=C(Cl)C2=O)cc1`, for which the growth is -39.9% (active).

For the compound `CC(C)c1ccc2occ(C=C3C(=O)NC(=O)NC3=O)c(=O)c2c1`, the growth was 74.8%.

On to `Cc1ccc(NCc2cn(-c3ccc(C(=O)O)cc3)nc2-c2ccc(C(=O)O)cc2)cc1`, for which the growth was 106%. In the case of `O=[N+]([O-])c1ccc2c(c1)Cc1cc(I)ccc1-2` it was 92.8%; in that of `COc1ccc(C(=O)c2cc(OC)c(C)c(OC)c2)cc1OC(=O)CCl`, -28.5% (active); in that of `O=C1/C=C/[C@@H](O)[C@@H]2C[C@@H](O)C[C@H]2/C=C/CCC[C@H](CCc2ccc(C(F)(F)F)cc2)O1`, -10.1% (active). In the case of `CC(=O)OCC(OC(C)=O)C(OC(C)=O)C(OC(C)=O)C(OC(C)=O)C(/C=N/Nc1ccccc1)=N/Nc1ccccc1` (stereo not given) it was 59.4%. As to `O=C(c1c[nH]c2ccccc12)c1n[nH]c(=S)n1-c1cccc(Br)c1`, the growth was 88.8%. In the case of `O=C(O)c1ccc(-n2cc(/C=N/Nc3ccc(Cl)cc3)c(-c3ccc(F)c(F)c3)n2)cc1` it was 27.1%; in that of `COC(=O)C(c1ccccc1)C(CC(=O)c1ccccc1)c1ccccc1` (stereo not given), 92.5%. In the case of `C[N+](C)(C)CCCCCCCCCC[N+](C)(C)C` it was 96.5%; in that of `CC(C)C1=NOC(=O)C1=Cc1cn(-c2ccccc2)nc1-c1ccccc1`, -45.2% (active). In the case of `COC(=O)c1c2c(c(C)[n+]([O-])c1C)C(=O)C(NCCN1CCOCC1)=CC2=O` it was 52.4%; in that of `COc1ccc2oc(=O)cc(-c3nc4ccc(N)cc4[nH]3)c2c1`, 101%; in that of `O=C(O)Cc1ccc2c(c1)Cc1cccnc1O2`, 103%. Consider `Cc1c(Cl)cccc1NC(=O)c1sc2nc3c(cc2c1N)CCCCCC3`, for which the growth was -15.9% (active).

Turning to `CCCCC(NC(=O)CN1C(=O)/C(=C/C(C)=C/c2ccccc2)SC1=S)C(=O)O` (stereo not given), the growth is 113%.

`C=C1C(=O)O[C@H]2[C@H]1CC/C(COC(=O)NCc1c[nH]c3ccc(Br)cc13)=C\CC[C@@]1(C)O[C@@H]21`: the growth was -26.9% (active).

For `COc1cc2ncnc(Nc3ccc(F)c(Cl)c3)c2cc1NC(=O)/C=C/CN1CCCCC1`, the growth was -50.2% (active). For the compound `CCc1c(C)c2ccc(O)c(-c3cc(-c4ccccc4)c(C#N)c(=O)[nH]3)c2oc1=O`, the growth was 109%. On to `C=C1C(=O)O[C@H]2[C@H]1CC/C(CNC(=O)CCc1ccc(OC)cc1)=C\CC[C@@]1(C)O[C@@H]21`, for which the growth is 3.96% (active).

Take `CCO/C=N/C1=C(C#N)C(c2ccc(Cl)cc2)c2c(c3ccc(C)cc3[nH]c2=O)O1` (stereo not given): the growth is 88.6%.

For the compound `O=C(Nc1cc(-c2ccccc2)[nH]n1)c1ccc(Cl)cc1`, the growth was 42.1%.

As for `N=C(N)N=Nc1ccc(NN=C(N)N)c2ccccc12`, the growth is 113%. For the compound `N#Cc1ccccc1C#Cc1ccccc1C#Cc1ccc(OCCCCCCOc2ccc(C#Cc3ccccc3C#Cc3ccccc3C#N)cc2)cc1`, the growth is 99.7%.

Regarding `COc1ccc(C2CC(c3ccc(Cl)cc3)=NN2/C=C2\SC(=S)N(NC(=O)Cc3ccccc3Nc3c(Cl)cccc3Cl)C2=O)cc1` (stereo not given), the growth is 64.7%. In the case of `C/C(=C\CCc1ccoc1)CC/C=C(\C)CCCN1CCC(CO)CC1` it was 17.2%; in that of `OC(COc1ccccc1)CN1CCN(c2ccc(Cl)cc2)CC1` (stereo not given), 83.3%. In the case of `CC[n+]1c(C)ccc2cc(C)ccc21` it was 87%.
